Measurements from PubChem BioAssay AID1851 (National Center for Advancing Translational Sciences (NCATS), 2009).
Hit rate of the full screen: of about 16,000 compounds, about 2,600 (16%) were called active. Roughly 20% stayed inconclusive and do not appear here. Not all results are given here. Unmarked numbers belong to inactive results. The call rests on the fitted dose curve; in most records, active means well fitted curve in the direction sought with a large enough effect; inconclusive means small, poorly fitted or top-dose-only effect, or effect the other way; inactive means no such curve, though single readings can be large or run the other way.

Biological target: Cytochrome P450 2D6 (Homo sapiens) (UniProt P10635)
Experiment: Cytochrome panel assay with activity outcomes
Details: recombinant CYP, pro-luciferin dealkylation, luminescence, p450-cyp2d6; series mostly up to 57.1 µM; activity, negative = inhibition: at the top concentration
On the % scale 0 is the no-effect control and ±100 the full control effect.

Chain of Cytochrome P450 2D6 (Homo sapiens) (P10635 whole entry, looked up): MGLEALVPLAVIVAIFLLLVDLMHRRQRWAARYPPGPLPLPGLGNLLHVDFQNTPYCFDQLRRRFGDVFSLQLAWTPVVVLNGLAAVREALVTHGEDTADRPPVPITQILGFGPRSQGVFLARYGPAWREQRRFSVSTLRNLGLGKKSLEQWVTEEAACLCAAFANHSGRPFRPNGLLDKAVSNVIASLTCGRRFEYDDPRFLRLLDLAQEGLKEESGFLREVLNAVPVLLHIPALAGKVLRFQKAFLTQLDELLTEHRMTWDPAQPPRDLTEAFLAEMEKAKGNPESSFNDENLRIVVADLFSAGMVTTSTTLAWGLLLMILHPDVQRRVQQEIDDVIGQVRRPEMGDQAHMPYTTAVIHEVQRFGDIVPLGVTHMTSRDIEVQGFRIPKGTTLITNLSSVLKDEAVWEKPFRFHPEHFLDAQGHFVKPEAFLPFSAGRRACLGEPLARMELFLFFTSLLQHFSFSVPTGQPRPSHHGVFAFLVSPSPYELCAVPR

Going from `CC(C)Oc1ccc(C2CC(=O)NC3=C2C(=O)CCC3)cc1` (centres undefined) to `COc1ccc(C2C(C(=O)N3CCOCC3)CCC(=O)N2c2ccc(OC)cc2)cc1` (centres undefined), the “activity, negative = inhibition” value rises from -8.75% to 8.66%.

Going from `CCCCSC(=S)N(C)C1CCS(=O)(=O)C1` (centres undefined) to `CCOC(=O)CC1NC(=O)c2ccccc21` (centres undefined), the “activity, negative = inhibition” value rises from -20.3% to 11.6%.

First: CCOc1cc(C2CC(=O)c3c(ccc4ccccc34)N2)ccc1O (centres undefined)
Second: COc1ccccc1CCn1c(=O)c(-c2ccc(F)cc2)nc2cncnc21
The “activity, negative = inhibition” value of the first is lower: -0.911% for the first, 12.9% for the second.

Compared with `CC(C)C(NC(=O)C12CC3CC(CC(C3)C1)C2)C(=O)NC1=NCCS1` (centres undefined), `C[C@@H](C(=O)Nc1ccc2ccccc2c1)[C@@H]1C[C@@]1(C)[C@@H](NC(=O)c1cnccn1)c1ccccc1` is higher in “activity, negative = inhibition” value: -10.7% for the first, -6.62% for the second.

First: COC(=O)c1cc(C(=O)c2cccc(Cl)c2Cl)cn1C
Second: COc1cccc(NC(=O)c2oc3ccccc3c2NC(C)=O)c1
The “activity, negative = inhibition” value of the first is lower: -19.6% for the first, -15.6% for the second.

First: Cc1cnc(CNc2ncncc2-c2ccccc2C#N)cn1
Second: COc1ccccc1CN1C(=O)c2ccncc2C1=O
The “activity, negative = inhibition” value of the first is lower: -2.44% for the first, -1.12% for the second.

First: CC(C)Oc1cccc(C(=O)NC(=S)N2CCN(c3ccc(C(F)(F)F)cc3[N+](=O)[O-])CC2)c1
Second: Cc1cccc(NC2=NC(=S)N(c3ccc(C(=O)O)cc3)C23CCCCC3)c1
The “activity, negative = inhibition” value of the first is lower: -16.2% for the first, 33.6% for the second.

First: O=C(CCN1C(=O)/C(=C/c2cccc(Br)c2)SC1=S)NNC(=O)c1cccnc1
Second: COC(=O)[C@H]1C[C@@H]1[C@H](NC(=O)c1cnccn1)c1ccccc1
The “activity, negative = inhibition” value of the first is lower: -8.93% for the first, -5.05% for the second.

Going from `O=C(Cn1cccc1)NC1CCCCCC1` to `Cc1c(Br)cc(C(=O)NC2CCCCC2)c(C)c1C`, the “activity, negative = inhibition” value falls from 5.48% to -8.72%.

Going from `C=CCn1c(SCC(=O)N2CC(=O)Nc3ccccc32)nc2scc(-c3ccccc3)c2c1=O` to `CCOC(=O)CSc1nnc(CSc2nc3sc4c(c3c(=O)[nH]2)CCCC4)n1-c1ccccc1`, the “activity, negative = inhibition” value falls from -13.4% to -29.7%.

Compared with `Cc1ccc(-n2c(C)nnc2SCC(=O)N2CCc3ccccc3C2)cc1C`, `CCCc1ccc(-c2cc(C(=O)NN3CCOCC3)c3ccccc3n2)cc1` is lower in “activity, negative = inhibition” value: 0.438% for the first, -8.77% for the second.

First: CCOC(=O)c1sc(N(Cc2ccccc2)C(=O)CN2C(=O)CN(C)C2=O)nc1C
Second: CCn1c(C)nc2c1C(=O)c1ccccc1C2=O
The “activity, negative = inhibition” value of the first is lower: -26% for the first, -24.8% for the second.

Compared with `c1ccc(-c2nccc(-c3ccc(-n4cnc5ccccc54)cc3)n2)nc1`, `O=C(/C=C/Nc1ccccc1)c1ccc(Oc2ncccn2)cc1` is lower in “activity, negative = inhibition” value: -20.9% for the first, -24.4% for the second.

Compared with `CCOC(=O)c1cn(-c2nc(-c3ccc(Cl)cc3)cs2)c2c(F)c(N3CC(C)OC(C)C3)c(F)cc2c1=O` (centres undefined), `COC(=O)c1c(-c2ccc3ccccc3c2)csc1NC(=O)Cc1ccc(OC)c(OC)c1` is higher in “activity, negative = inhibition” value: -6.02% for the first, 9.92% for the second.

Going from `CCCn1cnc2c1c(=O)n(CCCCC(C)=O)c(=O)n2C` to `COCc1nc2c([nH]1)c(=O)n(C)c(=O)n2CC(C)C`, the “activity, negative = inhibition” value rises from 5.76% to 5.94%.

Compared with `NC(=O)C(=O)O`, `O=C(O)CCCCCNC(=O)c1ccccc1Br` is higher in “activity, negative = inhibition” value: 9.07% for the first, 15.5% for the second.

First: COc1ccc(C(=O)O/N=C/c2ccc(S(=O)c3ccc(Cl)cc3)nc2)cc1 (centres undefined)
Second: CCOc1[nH]n(-c2ccc(Cl)cc2)c(=O)c1C=Nc1ccc(Cl)cc1
The “activity, negative = inhibition” value of the first is higher: 4.34% for the first, 1.47% for the second.

Going from `CCCn1nnnc1-c1cc(Cl)cc(Cl)c1` to `CCC(C)n1nnc2c(=O)oc3ccccc3c21` (centres undefined), the “activity, negative = inhibition” value rises from -16.5% to 9.18%.

First: CC1=CC(=C2C(=O)c3ccccc3C2=O)C=C(C)O1
Second: Cc1ccc(OCC(=O)Nc2ccc(S(=O)(=O)Nc3onc(C)c3C)cc2)cc1
The “activity, negative = inhibition” value of the first is higher: -1.34% for the first, -9.39% for the second.

Compared with `Cc1ccc(-n2ncc3c(=O)n(CC(=O)NCC4CCCO4)cnc32)cc1` (centres undefined), `COc1ccc(-c2nc3cnc(N4CCNCC4)nc3n(C3CC3)c2=O)cc1` is higher in “activity, negative = inhibition” value: -2.25% for the first, 1.04% for the second.

Going from `CCOc1ccc(N/N=C(/C#N)C(N)=O)cc1` to `CCOC(=O)/C(C#N)=C\N(C)C`, the “activity, negative = inhibition” value rises from -4.83% to 0.62%.

Going from `Cc1ccc(C(=O)N/C(=C/C=C/c2ccccc2)C(=O)NCc2ccco2)cc1` to `O=C(/C=C/c1ccc2ccccc2c1)c1ccoc1`, the “activity, negative = inhibition” value falls from 7.67% to -5.53%.

First: NC1=NC(=O)/C(=C/c2cccs2)S1
Second: O=C(N/N=C/c1ccc([N+](=O)[O-])s1)c1ccccc1Br
The “activity, negative = inhibition” value of the first is higher: 20.3% for the first, -20.2% for the second.

Compared with `COc1ccc2c(c1)-c1c(sn(-c3ccc(OC)c(OC)c3)c1=S)C(C)(C)N2`, `COC(=O)c1ccc(Oc2cc(C)nc(-n3nc(C)cc3C)n2)cc1` is lower in “activity, negative = inhibition” value: 21.3% for the first, -10.5% for the second.

Going from `CN1CCN(c2ncc3ncc(=O)n(CCC#N)c3n2)CC1` to `Cc1cc(Oc2ccc(-c3ccccc3)cc2)nc(N2CCOCC2)n1`, the “activity, negative = inhibition” value falls from 1.57% to -22.5%.

First: Cc1cccc(NC(=S)NNC(=O)CC(C)O)c1C (centres undefined)
Second: CNC(=O)c1nnn(Cc2ccccc2)c1NC(=O)C(F)(F)F
The “activity, negative = inhibition” value of the first is lower: -3.05% for the first, 14.6% for the second.

`O=C(c1cccc(F)c1)N1CCC2(CCCN(c3ccc(-c4ccccc4)cc3)C2)CC1` was tested, and the “activity, negative = inhibition” value was 3.09%.

Compared with `C=C(Br)CN(C)CC(=C)Br`, `O=C(O)c1cccc(OCCO)c1` is lower in activity, negative = inhibition: 9.77% [at 11.4 µM] for the first, 5.58% [at 11.4 µM] for the second.

Compared with `C[C@](O)(c1ccccc1)c1nccc2ccccc12`, `C=CCSc1nc2ccccc2c(=O)n1Cc1ccco1` is higher in activity, negative = inhibition: -11.5% [at 11.4 µM] for the first, -11.2% [at 11.4 µM] for the second.

Compared with `C[C@@H](c1ccccc1)N1C(=O)[C@H]2[C@H]3[C@H](O)[C@H](O)C/C(=N/OC[C@@H](O)COCc4ccco4)[C@H]3CC[C@@H]2C1=O`, `C/C(CCC(=O)OC[C@@H]1O[C@H](C#Cc2ccccc2)C=C[C@@H]1Oc1ccc(C)cc1)=N/OC[C@@H](O)COCc1ccco1` is higher in activity, negative = inhibition: -0.906% [at 11.4 µM] for the first, 5.64% [at 11.4 µM] for the second.

First: CO[C@@H]1COC(=O)[C@H]2CCCN2C(=O)[C@@H](C)COC(=O)C/C=C\[C@H]1C
Second: CO[C@H]1COC(=O)[C@H]2CCCN2C(=O)C/C=C\[C@@H](C)[C@H](OC)COC(=O)C/C=C\[C@@H]1C
The activity, negative = inhibition of the first is higher: -1.92% [at 11.4 µM] for the first, -7.59% [at 11.4 µM] for the second.

Going from `OC[C@@H]1O[C@@H](n2cnc3c(SCc4ccccc4)ncnc32)[C@@H](O)[C@H]1O` to `O=P(O)(O)O[C@@H]1O[C@H](CO)[C@@H](O)[C@H](O)[C@@H]1O`, the activity, negative = inhibition rises from -0.968% [at 11.4 µM] to 9.85% [at 11.4 µM].

First: C[C@H]1CN(CCO)CCN1c1ccccc1
Second: CC1=C[N+](=O)c2ccccc2[N+]1=O
The activity, negative = inhibition of the first is lower: 11.2% [at 11.4 µM] for the first, 22.3% [at 11.4 µM] for the second.

Compared with `COc1ccc(O[C@H]2C=C[C@@H](c3ccccc3)O[C@H]2CO/N=C\C[C@@H]2C=C[C@H](OC(C)=O)[C@H](COC(C)=O)O2)cc1`, `CC(=O)OC[C@@H]1O[C@H](CCO/N=C(\C)CCC(=O)OC[C@@H]2O[C@H](C#Cc3ccccc3)C=C[C@@H]2Oc2ccc(C)cc2)C=C[C@@H]1OC(C)=O` is higher in activity, negative = inhibition: -5.75% [at 11.4 µM] for the first, 15.9% [at 11.4 µM] for the second.

Compared with `COc1ccc(O[C@H]2C=C[C@@H](c3ccccc3)O[C@H]2CO/N=C(/C)CCC(=O)OC[C@@H]2O[C@H](c3ccccc3)C=C[C@@H]2Oc2ccc(OC)cc2)cc1`, `COc1ccc(O[C@H]2C=C[C@@H](c3ccccc3)O[C@H]2CO/N=C2/c3cc(OC)ccc3O[C@@H](c3cccc(OC)c3)[C@H]2O)cc1` is lower in activity, negative = inhibition: 8.39% [at 11.4 µM] for the first, -21.5% [at 11.4 µM] for the second.

Compound `CCCNC(=O)OC[C@@H]1O[C@H](CCO/N=C2\c3cc(OC)ccc3O[C@H](c3cccc(OC)c3)[C@H]2O)C=C[C@@H]1Oc1ccc(OC)cc1` has an activity, negative = inhibition of -1.45% [at 11.4 µM].

In the case of `COc1c(C)c2c(c(O)c1C/C=C(\C)CCC(=O)O)C(=O)OC2`, the AC50 is reported as “inactive”.
For `CN(C)Cc1ccccc1-c1cncnc1NCc1cccs1`, the AC50 was 12.6 µM (active).
For `O=C(Cn1c(SCC(=O)N2CCc3ccccc3C2)nc2ccccc21)NC1CCCC1`, the AC50 was 25.1 µM (active).
In the case of `C=CCn1c(SCC(=O)N2CCc3ccccc3C2)nc2ccccc2c1=O`, the AC50 is reported as 15.8 µM (active).
`CC1=CC(=O)c2ccccc2C1=O` was tested, and the AC50 was 7.94 µM (active).
In the case of `COc1ccccc1CNc1ncncc1-c1ccccc1OC`, the AC50 is reported as 10 µM (active).
In the case of `COc1ccccc1CNc1ncncc1-c1ccccc1C`, the AC50 is reported as 10 µM (active).
For `COc1ccccc1CNc1ncncc1-c1ccoc1`, the AC50 was 20 µM (active).
With `COc1ccccc1CNc1ncncc1-c1ccccc1Cl` the AC50 was 2 µM (active).
With `OCCN1CCN(CCOc2cccc(Cl)c2)CC1` the AC50 was 5.01 µM (active).
In the case of `CC(=O)OC[C@H]1O[C@@H](O/N=C(\C)CCC(=O)OC[C@@H]2O[C@H](C#Cc3ccccc3)C=C[C@@H]2Oc2ccc(C)cc2)[C@H](OC(C)=O)[C@@H](OC(C)=O)[C@H]1OC(C)=O`, the AC50 is reported as 3.98 µM (active).
For `COc1cccc([C@H]2Oc3ccc(OC)cc3/C(=N\O[C@@H]3O[C@H](COC(C)=O)[C@H](OC(C)=O)[C@H](OC(C)=O)[C@H]3OC(C)=O)[C@@H]2O)c1`, the AC50 was 3.16 µM (active).
`COc1ccc(O[C@H]2C=C[C@@H](c3ccccc3)O[C@H]2COC(=O)CC/C(C)=N/O[C@@H]2O[C@H](COC(C)=O)[C@H](OC(C)=O)[C@H](OC(C)=O)[C@H]2OC(C)=O)cc1` was tested, and the AC50 was 3.16 µM (active).
`O=C(NCCNc1ccc([N+](=O)[O-])cc1)c1ccccc1Br` was tested, and the AC50 was 11.2 µM (active).
In the case of `C[C@@H](C(=O)Nc1ccc2ccccc2c1)[C@H]1C[C@]1(C)[C@H](NC(=O)c1cnccn1)c1ccccc1`, the AC50 is reported as 0.1 µM (active).
For `C[C@@H](C(=O)Nc1ccc2ccccc2c1)[C@@H]1C[C@@]1(C)[C@@H](NC(=O)c1ccncc1Cl)c1ccccc1`, the AC50 was 12.6 µM (active).

First: O=C(CCCCC(=O)Nc1c(I)cc(I)c(C(=O)O)c1I)Nc1c(I)cc(I)c(C(=O)O)c1I
Second: Nc1ccc(S(=O)(=O)Nc2ccc(Cl)nn2)cc1
The “activity, negative = inhibition” value of the first is lower: -0.733% [at 25.6 µM] for the first, 6.78% [at 25.6 µM] for the second.

With `NC(=O)N1c2ccccc2C=Cc2ccccc21` the “activity, negative = inhibition” value was 1.87% [at 25.6 µM].
